Assay results: PubChem BioAssay AID1345085 (National Center for Advancing Translational Sciences (NCATS), 2018)
Records with an inconclusive call do not appear. Entries that show only a call come without a potency. Active and inactive are the calls of the source. Calls follow the shape of the dose curve; as a rule, active = well fitted cell-killing curve with a large enough effect; inconclusive = small, poorly fitted or top-dose-only effect, or effect the other way; inactive = no such curve, though single readings can be large or run the other way.

Tested on: C33A
Experiment: Confirmatory qHTS for gynecologic anti-cancer compounds from libraries of approved drugs and bioactive compounds; also: nearly all actives have a fitted effect of over 55% in size
Settings: gynecologic cancer cell panel viability, ATPlite luminescence, 48 h; series mostly up to 57.6 µM
Outline: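 Cells (1,000/well) plated 16 h, then exposed 48 h at 37 °C to 11 concentrations (1:3) from 57.5 uM to 0.977 nM. Viability by ATPlite luminescence after 15 min; IC50 derived, with HEK 293T used for selectivity index.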
Potency is read from the fitted curve at half-maximal effect.

| SMILES | Potency | activity change, negative = viability loss |
| --- | --- | --- |
| Nc1ccccc1NC(=O)c1ccc(CNc2nccc(-c3cccnc3)n2)cc1 | 3060 nM (active) | – |
| O=C(NOCC1CC1)c1ccc(F)c(F)c1Nc1ccc(I)cc1Cl | inactive | – |
| CN(C)C/C=C/C(=O)Nc1cc2c(Nc3ccc(F)c(Cl)c3)ncnc2cc1OC1CCOC1 (stereo not drawn) | 6850 nM (active) | – |
| Cc1cc(Nc2nc(N[C@@H](C)c3ncc(F)cn3)ncc2Cl)n[nH]1 | inactive | – |
| CC1(C)[C@@H](O)CC[C@]2(C)[C@H]3C(=O)C=C4[C@@H]5C[C@@](C)(C(=O)O)CC[C@]5(C)CC[C@@]4(C)[C@]3(C)CC[C@@H]12 | inactive | – |
| c1nc2nc(Nc3ccc(N4CCOCC4)cc3)nc(NC3CCCCC3)c2[nH]1 | inactive | – |
| CNc1nc(Nc2ccc(C(=O)N3CCOCC3)cc2OC)ncc1Cl | inactive | – |
| CCN[C@H]1C[C@H](C)S(=O)(=O)c2sc(S(N)(=O)=O)cc21 | inactive | – |
| NC1(c2ccc(-c3nc4ccn5c(=O)[nH]nc5c4cc3-c3ccccc3)cc2)CCC1 | inactive | – |
| Nc1ccc(-c2ccc3ncc4ccc(=O)n(-c5cccc(C(F)(F)F)c5)c4c3c2)cn1 | 172 nM (active) | – |
| CC[C@H](Nc1ncnc2nc[nH]c12)c1nc2cccc(F)c2c(=O)n1-c1ccccc1 | – | -0.528% [at 10.7 µM] (inactive) |
| Cc1c(C)n(Cc2ccc(-c3ccccc3C(=O)O)cc2)c2ccc(C(=O)N[C@@H](C)c3ccc([N+](=O)[O-])cc3)cc12 | inactive | – |
| CC(C)c1nn(-c2c(Cl)cccc2Cl)c2nc(Cc3ccc(OCCO)cc3)[nH]c(=O)c12 | 96.8 nM (active) | – |
| CC(=O)Nc1cccc(-n2c(=O)n(C3CC3)c(=O)c3c(Nc4ccc(I)cc4F)n(C)c(=O)c(C)c32)c1 | inactive | – |
| Cc1ccc(C(=O)Nc2ccc(Oc3cc4cnn(C)c4cc3-c3cn[nH]c3)c(F)c2)c(=O)n1-c1ccc(F)cc1 | inactive | – |
| COc1ccc2cc3[n+](cc2c1OC)CCc1cc2c(cc1-3)OCO2 | inactive | – |
| CNC(=O)c1nn(C)c2c1C(C)(C)Cc1cnc(Nc3ccc(N4CCN(C)CC4)cc3)nc1-2 | inactive | – |

| SMILES | Potency | activity change, negative = viability loss |
| --- | --- | --- |
| CCC1C(=O)N(C)c2cnc(Nc3ccc(C(=O)NC4CCC(N5CCN(CC6CC6)CC5)CC4)cc3OC)nc2N1C(C)C (stereo not drawn) | 172 nM (active) | – |
| Cc1cnc(Nc2ccc(CN3CCOCC3)cc2)nc1Nc1cccc(S(=O)(=O)NC(C)(C)C)c1 | 21700 nM (active) | – |
| CN(c1nccc(=O)[nH]1)C1CCN(c2nc3ccccc3n2Cc2ccc(F)cc2)CC1 | inactive | – |
| COc1ccc(OC)c(-c2nnc3ccc(-c4ccc(OC)c(O[C@@H]5CCOC5)c4)nn23)c1 | inactive | – |
| OCCNC1CCCc2c1[nH]c1ccc(-c3ccccc3)cc21 (stereo not drawn) | 17200 nM (active) | – |
| CCS(=O)(=O)c1cccc(-c2cc(C(=O)NC3CCN(C)CC3)c(C)c3[nH]c4ncc(C)cc4c23)c1 | 5340 nM (active) | – |
| CCN(CC)CCOc1ccc(/C(=C(\Cl)c2ccccc2)c2ccccc2)cc1 | 79400 nM (active) | – |
| CCCCN(CCCC)C(=O)CN1C[C@H](c2ccc3c(c2)OCO3)[C@@H](C(=O)O)[C@@H]1c1ccc(OC)cc1 | inactive | – |
| CN(C)C1CCN(C(=O)c2ccc(NC(=O)Nc3nc(N4CCOCC4)nc(N4CCOCC4)n3)cc2)CC1 | 172 nM (active) | – |
| Cc1cc(Nc2nc(N[C@@H](C)c3ccc(F)cc3)c(C#N)cc2F)n[nH]1 | inactive | – |
| O=C(NCC(O)CO)c1ccncc1Nc1ccc(I)cc1F (stereo not drawn) | inactive | – |
| O=C1c2c(O)ccc(O)c2C(=O)c2c(NCCNCCO)ccc(NCCNCCO)c21 | 306 nM (active) | – |
| CN(C)/N=N/c1nc[nH]c1C(N)=O | inactive | – |
| CN(NC(=O)CC(=O)NN(C)C(=S)c1ccccc1)C(=S)c1ccccc1 | 27.3 nM (active) | – |
| CCCC(Nc1nc(-c2ccc(NC(=O)NCC)c(OC)c2)ncc1C)c1cccnc1 (stereo not drawn) | 153 nM (active) | – |
| N#CC1(c2cccc(C(=O)Nc3cc(Oc4ccc5nc(NC(=O)C6CC6)sc5n4)ccc3F)c2Cl)CC1 | inactive | – |
